Screening data as filed in PubChem BioAssay.
Mm-Cpn inhibitor: blocks the Methanococcus maripaludis chaperonin Mm-Cpn. Potency, µM (titrated, usually from 76.9 µM), without a hit: at the top dose activity, negative = inhibition, most hits filed as inhibitors. purified Mm-Cpn ATPase, ADP Transcreener TR-FRET. hit rate 0.031% among 330,000. AID 504842; note: potency is the fitted concentration of half-maximal effect; % is set by controls: 0 for no effect and ±100 for the full control effect; nearly all actives have a fitted effect of over 80% in size
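TR-FRET (320 nm excitation; 590 and 665 nm emission) reports ADP made from 10 uM ATP by 25 nM enzyme; compounds were preincubated 10 min, reaction run 30 min, both at 37°C.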
TSHR antag: antagonists of human thyroid stimulating hormone receptor. TSHR-expressing cells, TSH-stimulated cAMP HTRF, 2 h; active compounds read low. activity change, negative = inhibition, % at 11.5 µM. hit rate 0.2% among 330,000;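 active = activity change below a set negative limit, meaning inhibition stronger than a set level, cut at about -70% in these data; inconclusive = activity change between two set negative limits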; note: % is set by controls: 0 for no effect and ±100 for the full control effect
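Competitive HTRF cAMP read-out (cryptate anti-cAMP antibody, cAMP-d2; 30 min, room temperature) in freshly harvested TSHR cells. Compounds added before TSH at EC80 (4nM final), followed by 2 hours' incubation at 37 deg C.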
CCT chaperon mod: modulators of cytosolic chaperonin (CCT/TRiC) activity; purified chaperonin ATPase assay, HTRF ADP detection, 30 min; activity change, % (concentration not given with the values), hits read low; hit rate 0.3% among 360,000; in the data active = activity change below about -30%; note: % is set by controls: 0 for no effect and ±100 for the full control effect
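ATPase activity: ADP formed was measured by HTRF Transcreener (665/615 nm ratio) after 30 min at 37 deg C with 10 uM ATP. Compounds screened at one 76 uM concentration against 40 or 20 nM TRiC in Tris pH 7.4/KCl/MgCl2/DTT buffer.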
TCR act: activators of T cell receptors; AID 504894; Potency, µM (titrated, usually from 9.22 µM), for the others: at the highest dose activation of IL-2 secretion, most hits filed as activators; 330,000 tested, under 10 active; primary human leukocytes, anti-CD3, IL-2 HTRF, 48 h; note: % of control where 0% means no effect
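IL-2 produced over 48 hr by a-CD3 bead-stimulated primary human leukocytes exposed to compounds was detected with a homogeneous time-resolved FRET immunoassay, 665nm acceptor signal after 320nm excitation.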
B2AR arrestin: recruits beta-arrestin to the human beta2-adrenergic receptor | P07550 | beta-arrestin recruitment to beta2AR, cell-based reporter | Potency, µM (titrated, usually from 46.1 µM), for inactives: at the top dose activation, most hits filed as activators | hit rate 0.02% among 330,000;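 note: potency is the fitted concentration of half-maximal effect; 0% = DMSO controls and full agonism = EC100 isoproterenol or metaproterenol; nearly all actives have a fitted effect of over 65% in size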
Target sequence (P07550 whole entry, looked up): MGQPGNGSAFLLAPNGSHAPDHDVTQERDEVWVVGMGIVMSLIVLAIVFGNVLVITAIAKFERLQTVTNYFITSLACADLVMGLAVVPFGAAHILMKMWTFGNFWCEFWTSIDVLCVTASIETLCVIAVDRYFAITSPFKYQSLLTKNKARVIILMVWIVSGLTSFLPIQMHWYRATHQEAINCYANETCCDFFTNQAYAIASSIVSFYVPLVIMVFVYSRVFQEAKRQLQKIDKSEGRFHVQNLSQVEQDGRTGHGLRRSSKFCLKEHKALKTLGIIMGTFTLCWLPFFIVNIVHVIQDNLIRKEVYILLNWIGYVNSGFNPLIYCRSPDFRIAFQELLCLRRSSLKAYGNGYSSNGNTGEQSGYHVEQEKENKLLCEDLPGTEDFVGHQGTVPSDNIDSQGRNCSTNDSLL
* marks the source's active call; other numbers are inactive results; ? = inconclusive; nt = no result shown; [ ] = remark or other dose. An excerpt weighted towards active compounds, which were near 0.5% of everything screened. Unless noted, calls come from the whole dose curve; as a rule, active = well fitted curve in the direction sought with a large enough effect; inconclusive = small, poorly fitted or top-dose-only effect, or another doubt; inactive = no such curve, though single readings can be large; an effect the other way counts as inactive or inconclusive.

SMILES | Mm-Cpn inhibitor | TSHR antag | CCT chaperon mod | TCR act | B2AR arrestin
CCOC(=O)c1c(P(=O)(N2CCOCC2)N2CCOCC2)noc1N | 0% | 1 | -54* | 2% | 1%
N#Cc1c(F)cccc1N1CCN(Cc2ccc3c(c2)OCO3)CC1 | 1% | -90* | 0 | 2% | 0%
COCCCNC(=O)CSc1nc2ccccc2c(=O)n1CCCN1CCCCC1 | ? | -1 | -4 | 11% | 0%
O=C(COC(=O)/C=C/c1cccc(Br)c1)NCc1ccco1 | 0% | -3 | -4 | -3% | 0%
CC1Cc2c([nH]c3ccccc23)C2c3ccccc3CN12 (configuration not stated) | 0% | -31 | 1 | 3% | -1%
CC(C)(C=O)C1=CC(=O)c2ccccc2C1=O | -4% | -87* | -3 | -1%[46.1 µM] | -1%
O=[N+]([O-])c1ccc(N=Nc2c(Cl)cc(O)cc2Cl)cc1 | -13% | -91* | 1 | 0% | -1%
CCN(CC)S(=O)(=O)c1cc(NC(=O)C(C)N(C)CC(=O)Nc2c(C)cccc2C)ccc1C (configuration not stated) | 1% | 5 | -1 | 3% | -1%
Cc1cccc(CSc2nc3ccncc3n2CC(=O)Nc2ccc(C)c(C)c2)c1 | 1% | 2 | nt | nt | 0%
Cc1cc(=O)oc2ccc(OCc3ccccc3)cc12 | 0% | -118* | 3 | -3% | -1%
O=C(CN1C(=O)c2ccccc2S1(=O)=O)NCCSCc1cccc(Cl)c1 | 5% | -96* | 1 | 5% | 0%
COCC(=O)Nc1nnc(SCC(=O)N2CCCCC2)s1 | -2% | 2 | -1 | -4% | 0%
CN(C)S(=O)(=O)c1cc(NC(=O)COC(=O)/C=C/c2ccco2)ccc1Cl | 0% | -4 | 2 | 0% | 0%
Nc1nncn1C(=O)c1ccccc1Cl | 0% | 10 | 2 | 9% | 0%
Cc1cc(C(=O)OCC(=O)Nc2cc(C)on2)c2ccccc2n1 | 0% | -7 | -35* | -2% | 0%
Cc1ccc(NC(=O)c2cc(C)nc3ccccc23)cc1 | -2% | -3 | 1 | nt | 0%
O=C(Nc1nnc(SCC(=O)N2CCCCC2)s1)C1CCCCC1 | -4% | -2 | -60* | 2%[46.1 µM] | 0%
CCC1Sc2ccc(S(=O)(=O)CCC(=O)Nc3ccccc3Cl)cc2NC1=O (configuration not stated) | 1% | -131* | -1 | 6% | 0%
COc1ccc(-c2cc(C(=O)N3CCN(c4ncccn4)CC3)c3ccccc3n2)cc1OC | 1% | 7 | -60* | 5% | 0%
Fc1ccc(C2=Nc3cccc4cccc(c34)N2)cc1 | 0% | -2 | -3 | 2% | 0%
CCOc1cc(C)nc(N2CCCC(C(=O)NCc3ccccc3F)C2)n1 (configuration not stated) | 0% | -1 | -41* | -4% | 0%
CC(C)(C)N=C1NC(=NC(C)(C)C)c2ccccc21 | 1% | -31 | -4 | -2% | -2%
Clc1cccc(C2Nc3cccc4cccc(c34)N2)c1Cl | -7% | ? | -2 | 0% | 2.8µM*
COCCNC(=O)CSc1nc2ccccc2c(=O)n1CCCC(=O)NCc1ccccc1 | 1% | -8 | -75* | -5% | 5%
O=C(COC(=O)COc1ccccc1F)Nc1ccc(Cl)cn1 | 0% | 2 | -2 | -4% | -1%
SMILES | Mm-Cpn inhibitor | TSHR antag | CCT chaperon mod | TCR act | B2AR arrestin
CC1=CN2C(=NC(=O)CC2(C)C(=O)N(CC(=O)NC2CCCC2)Cc2ccccc2)C=C1 (configuration not stated) | -1% | 3 | 0 | -2% | -1%
COc1cccc(C(=O)Nc2cccc(NC(=O)c3cccs3)c2)c1 | 1% | -3 | -2 | 4% | 0%
CCc1cc2cccc(C)c2nc1SCC(=O)c1ccc(NC(C)=O)cc1 | -1% | -6 | 1 | 1% | 0%
Cc1cccc(NC(=O)CCSc2ccccc2)c1C | 0% | 13 | 0 | -49% | 0%
COc1ccc2c(c1)C(C)CC(C)(C)N2C(=O)CSc1ncn[nH]1 (configuration not stated) | 0% | 17 | 0 | 1% | 0%
Cc1cc(Cl)ccc1OCC(=O)NNC(=O)c1cccs1 | nt | nt | -1 | 6% | nt
Cc1cnc(C(=O)OCC(=O)Nc2cc(-c3cc(C)c(C)cc3C)nn2-c2ccccc2)cn1 | 0% | 5 | -3 | 1% | -1%
C=CCC1(CC=C)CCCN1C(=O)CC1C(=O)NCCN1Cc1cccc(OC)c1 (configuration not stated) | -1% | 7 | 0 | -3% | 0%
CN(C)S(=O)(=O)c1cccc(-c2nn(-c3ccccc3)cc2/C=C2\SC(=S)NC2=O)c1 | -2% | -74* | 1 | -6%[46.1 µM] | -1%
CC(C)CC(NC(=O)CC12CC3CC(CC(C3)C1)C2)C(=O)NC1=NCCS1 (configuration not stated) | 0% | -6 | -98* | -2% | -1%
CC1=NN(C(N)=S)C(=O)C1N=Nc1ccc(F)cc1 (configuration not stated) | -1% | -10 | -2 | -4% | 2.5µM*
CCNc1nc(NCC)n2c(SCC(=O)NC34CC5CC(CC(C5)C3)C4)nnc2n1 | 0% | 5 | -1 | -11% | 0%
CCCCSc1cnn(-c2ccccc2)c(=O)c1SCCCC | 40µM* | -13 | -3 | 22%[46.1 µM] | 0%
Cc1cccc(OCCn2nc(C(=O)O)c3ccccc3c2=O)c1 | 1% | -1 | 0 | -1% | -1%
CSc1ncc(Cl)c(C(=O)Nc2c(C)cccc2C)n1 | -2% | 5 | -2 | 2% | 0%
COc1ccc(/C=N/NC(=S)N[C@H]2CC3CCC2C3)cc1 (some centres not stated) | 1% | -7 | -67* | 2% | -1%
Cc1ccccc1NC(=O)CC(C)S(=O)(=O)c1ccc2c(c1)NC(=O)CO2 (configuration not stated) | -2% | 38 | -63* | 3% | 1%
O=C(NCCSc1ccccc1)c1ccccc1F | nt | nt | 1 | -27% | nt
O=C(CN1CCN(C(=O)c2ccccc2)CC1)Nc1ccc(Cl)cc1F | 2% | -79* | 0 | -3% | 0%
Cc1cc(C)n2c(=O)c3ccc(Cl)cc3nc2c1C#N | 0% | -9 | -1 | 3% | 0%
CCSc1cnn(-c2ccccc2)c(=O)c1SCC | ? | 1 | 0 | nt | -1%
COc1ccc(-c2sc(C(=O)c3ccc(Cl)cc3Cl)cc2CC(=O)O)cc1 | 50µM* | -11 | -1 | 12% | -1%
CCc1nnc(NC(=O)CN2CCN(c3cccc(OC)c3)CC2)s1 | 0% | 14 | -2 | 0%[46.1 µM] | 1%
Nc1nc(CSc2nnc(-c3cccc(F)c3)n2-c2ccccc2)nc(N2CCOCC2)n1 | -3% | 15 | -2 | 1%[46.1 µM] | 0%
COC(=O)CN1C(=O)COc2ccc(S(=O)(=O)N3CCCC3)cc21 | -1% | -135* | 0 | -6% | 1%
